Measured values published in PubChem BioAssay AID488789 (Broad Institute, 2010).
Measured potencies and affinities stand elsewhere. Results filed as inconclusive are left out. Calls of active or inactive are those of the source.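 Rule for the calls: active = samples whose fitted half-maximal inhibition concentration is no more than ten times the top valid dose tested; inconclusive = flat response between -70 and -30, or invalid curve fit; inactive = flat within 30 of zero, potency above limit, or signal rising.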

These compounds were tested against Trypsin (Sus scrofa) (UniProt P00761) (assay: trypsin protease activity blockade – biochemical, quenched peptide fluorescence, cherry-pick, selectivity assay for Rce1 protease inhibitor project, dose response (AID 488789;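 note: more negative means stronger trypsin inhibition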)). Conditions: porcine trypsin, quenched peptide cleavage fluorescence; series mostly up to 10 µM.
Chain of Trypsin (Sus scrofa) (P00761 whole entry, looked up): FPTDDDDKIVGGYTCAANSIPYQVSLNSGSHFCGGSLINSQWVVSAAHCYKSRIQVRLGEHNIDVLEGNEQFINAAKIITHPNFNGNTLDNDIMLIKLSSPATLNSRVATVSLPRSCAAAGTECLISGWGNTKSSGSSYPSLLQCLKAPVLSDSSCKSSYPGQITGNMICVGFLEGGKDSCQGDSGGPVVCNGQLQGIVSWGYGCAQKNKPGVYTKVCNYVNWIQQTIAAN

outcome, inactive:
CN1c2ccc(C=O)c3c(C=O)ccc(c23)N(C)C1(C)C
CCN(CC)CCN(Cc1cc2cc3c(cc2[nH]c1=O)OCO3)C(=S)NCc1ccco1
COc1cccc2sc3ccc(C#CC4(O)CCCCC4)cc3c(=O)c12
CNC(=S)N/N=C/c1cn(Cc2c(F)cccc2Cl)c2ccccc12
Cc1ccc(OCCN2C(=O)C(=O)c3cc(C)ccc32)cc1
CC(=O)c1ccc(-c2ccc(C(=O)N3CCC(C(N)=O)CC3)o2)cc1
O=C(c1cnc2n(c1=O)CCS2)N1CCN(C(c2ccccc2)c2ccc(Cl)cc2)CC1 (stereo not drawn)
CCc1cc(=O)oc2cc(OCC(=O)N3CCC(C(=O)O)CC3)ccc12
COC(C/C=C/C(=O)[C@H](C)OCc1ccccc1)OC
CCCn1c(O)c(N=NC(=O)CNC(=O)Cc2ccc(OC)cc2)c2ccccc21
CC(=O)Oc1ccc(C(=O)Nc2ccc(S(=O)(=O)NCC3CCCO3)cc2)cc1 (stereo not drawn)
CC(C)c1ccc(NC(=O)COc2nncc3ccccc23)cc1
CCn1cc(/C=C(\NC(=O)c2ccccc2F)C(=O)N2CCOCC2)c2ccccc21
CCC(C)(C)c1ccc(OCCCC[n+]2cccc(C)c2C)c(C(C)(C)CC)c1
CSc1ccc(/C=C/C(=O)OCC(=O)NC(C)C)cc1
C/C(CC(=O)NCc1ccco1)=N\NC(=O)c1ccc([N+](=O)[O-])cc1Cl
Cc1ccc(S(=O)(=O)Nc2ccccc2C(=O)NCC2CCCO2)cc1 (stereo not drawn)
Cn1c(=O)c(C(=O)NCCO)c(O)c2ccccc21
COc1ccc(NS(=O)(=O)c2c(C)cc(C)cc2C)cc1
COc1ccc(-c2cn3ccccc3n2)cc1[N+](=O)[O-]
COc1cccc(-c2cc(C(F)(F)F)n3ncc(S(=O)(=O)c4ccccc4)c3n2)c1
C=C(C)CSc1nc2sc3c(c2c(=O)n1-c1ccc(OC)cc1)CCN(C)C3
CN(C(=O)c1ccc2c(c1)SC1=NS(=O)(=O)CCN12)C(c1ccccc1)c1ccccc1
CN(C)C(=O)COc1ccc2ccc(=O)oc2c1
Clc1ccc(CN2CCc3c([nH]c4ccccc34)C2)cc1Cl
Cc1cc(N2CCN(C(c3ccccc3)c3ccccc3)CC2)n2ncnc2n1
Cc1cc(C)c2cc(C#N)c(NCCCNC(=O)CCC(=O)O)nc2c1
CC(C)N1CCN(S(=O)(=O)c2ccc3ccccc3c2)CC1
Cc1ccc2c(c1)sc[n+]2Cc1ccccc1
CCn1cc(/C=C(\NC(=O)c2ccccc2F)C(=O)N2CCCC2)c2ccccc21
O=[N+]([O-])c1ccc(-c2cnc(SC(c3ccccc3)c3ccccc3)[nH]2)cc1
Cc1cc(C)cc(Nc2nc(-c3ccc(S(=O)(=O)N4CCCC4)cc3)cs2)c1
COC(=O)c1nc(N)sc1-c1ccc(Cl)c(Cl)c1
Cc1ccc(Nc2nc(-c3ccc(S(=O)(=O)N4CCOCC4)cc3)cs2)cc1Cl
COc1ccc(-c2cc(C(F)(F)F)nc(SCC(=O)N(C)Cc3cn(C)nc3C)n2)cc1OC
O=C(c1cc(-c2ccccc2)nc2ccccc12)N1CCN(c2ccccn2)CC1
O=C1CN(C(=O)NCC(=O)N2CCCC2)c2ccccc2N1
CS(=O)(=O)Nc1ccccc1C(=O)NCc1ccccc1Cl
